Experimental data reported in ChEMBL document CHEMBL1157539, “Thousands of chemical starting points for antimalarial lead identification” (Nature, 2010).

Tests used:
Type in all cases: functional
Plasmodium falciparum [1] = test: GSK_TCMDC: Inhibition of Plasmodium falciparum 3D7 in whole red blood cells, using parasite LDH activity as an index of growth. Test compounds present at 2uM
Plasmodium falciparum [2] = test: GSK_TCMDC: Inhibition of Plasmodium falciparum Dd2 in whole red blood cells, using parasite LDH activity as an index of growth. Test compounds present at 2uM
HepG2 = test: GSK_TCMDC: Percent inhibition of human HepG2 cell line. Test compounds present at 10uM.

SMILES | Inhibition (Plasmodium falciparum [1]) | Inhibition (Plasmodium falciparum [2]) | Inhibition (HepG2)
O=C(Nc1cccc(-c2ccc(-c3nc4cc(C(F)(F)F)ccc4[nH]3)cc2)c1)c1ccncc1 | 100% | 90% | 79%
O=C(/C=C/c1ccc(Cl)c(Cl)c1)NCCCCCN1CCC(NC(=O)Nc2ccc(F)c(Cl)c2)CC1 | 100% | 11% | 98%
COc1cc(NC(=O)Nc2ccnc3ccccc23)cc(OC)c1.Cl | 98% | 34% | 11%
